From PubChem BioAssay (NCI) come the findings set out here.

“And” between values parts separate entries of the source, which are not always exact repeats. Identical values can stand only once. The panel holds about 83,000 compounds, 20% with a hit somewhere; the sample as a whole holds those more often.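 Interpretation: 100, growth as untreated; towards 0, rising growth inhibition; 0, no net growth; 0 to -100, cell death. Compounds scoring below 10 were considered active.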 Unmarked numbers belong to inactive results. The source made the active and inactive calls.

The assay concerns MDA-MB-468 breast. Description: NCI-60 one-dose screen, 48 h (100 = growth as untreated, 0 = no growth, -100 = all killed). The settings on record: 10 µM unless noted.
In the case of `CN(C)CCOC(=O)Nc1nc2ccc(Sc3ccccc3)cc2[nH]1`, the growth is 2.02% (active).

For the compound `CC12CCC3C(CCC4CC(=O)/C(=C\O)CC43C)C1CCC(=O)O2` (stereo not given), the growth was 108%. On to `COc1ccc(-c2nc(SCCC(C)C)nc(N/N=C\c3ccc(O)cc3)c2C#N)cc1`, for which the growth was 88.8%.

Turning to `N#CN1CCC[C@H]1C(=O)N1CCc2c(-c3[nH]nc4ncccc34)cccc21`, the growth is -19% (active). Turning to `O=C(N/N=C/c1ccc(Cl)s1)c1[nH]c2ccc(Br)cc2c1-c1ccccc1`, the growth was 2.96% (active). As for `CN1CCN(Cc2ccc(NC(=O)c3nc4ccc5[nH]ncc5c4c4c3CCC4)cc2C(F)(F)F)CC1`, the growth was -59.2% (active). In the case of `Clc1cc(Cl)c2nc(-c3ccc(-c4ccc(/C=N/NC5=NCCN5)cc4)s3)cn2c1`, the growth was 103%. On to `O=C(CCl)NNc1nccc(Nc2ccc(S(=O)(=O)Nc3ccncc3)cc2)n1`, for which the growth is 31.5%. For the compound `Cc1cnc(N)nc1OCC(C)(C)CNC(=O)c1cccc(-c2ccc(S(=O)(=O)Nc3ccc4c(c3)N(C(=O)C3CC3)CCC4)cc2)c1`, the growth is 22.6%. As to `NC(=O)SCC(=O)Nc1ccc(S(N)(=O)=O)cc1`, the growth was 91.4%.

As to `CCCNS(=O)(=O)c1ccc(Cl)cc1`, the growth was 102%. As to `CC(CCC(=O)O)(NC(=O)c1ccc([N+](=O)[O-])cc1)C(=O)O` (stereo not given), the growth is 112%. Regarding `O=CNc1cc(Cl)cc(Cl)c1`, the growth is 103%. In the case of `Cc1cc(C)c2c(-c3nnc(N)s3)cc(=O)oc2c1`, the growth is 104%. Take `COc1cccc(-c2nc3cc(NC(=O)c4ccc(Cl)c(C#N)c4)ccc3o2)c1`: the growth is -60.3% (active). Turning to `CCCCC(=O)c1ccc(OC)cc1`, the growth is 85.2%. Turning to `Cc1cc(O)cc(-c2nn(C)cc2-c2cc(N3CCOCC3)nc(-c3cccnc3)n2)c1`, the growth was -3.22% (active). Take `FC(F)(F)c1cn(CC2CNC2)c2ncnc(Cl)c12`: the growth was 111%. Regarding `C=C[C@@H]1C[C@H](O)Cc2c(C)cc(C)cc2N1`, the growth was 91.9%. With `CC[n+]1ccc2c(c1)C(=O)c1nccc3c1c-2nc1ccccc13`, the growth is -52.3% (active). With `COc1cc(/C=N/NC(=O)c2ccc(C)nc2)cc(OC)c1OC`, the growth is 98.5%. In the case of `CN1C(=O)C(=Cc2coc3ccc(Br)cc3c2=O)C(=O)N(C)C1=O` it was 102%; in that of `CC1=CC(C)(C)NC(=S)N1c1ccc(Cl)cc1`, 97.6% and 105%.

For `COc1cc(/C=C/c2cc(/C=C/c3ccc(O)c(OC)c3)nc(N)n2)ccc1O`, the growth was -35% (active). For the compound `O=C(Cn1nnc2ccccc21)N/N=C/c1c[nH]c2ccccc12`, the growth was 34.5%. For `C#C[C@]1(O)CC[C@H]2[C@@H]3CC=C4c5sc(Nc6cccc(Cl)n6)nc5CC[C@]4(C)[C@H]3CC[C@@]21C`, the growth is 23.3%. As for `C=CCSSc1ncnc2c1ncn2C1OC(CO)C(O)C1O` (stereo not given), the growth was 7.11% (active). Turning to `COc1ccc(C2CC(c3ccc(Nc4ccnc5cc(Cl)ccc45)cc3)=NN2c2ccccc2)cc1` (stereo not given), the growth was 101%. In the case of `O=C1C(N2CCOCC2)=C(I)C(=O)c2ncccc21` it was 42%. In the case of `CC(C)[N+](C)(C)CC(O)COc1cccc2ccccc12` (stereo not given) it was 104%; in that of `COc1ccc(/C=N/NC(=O)Cn2c(Cc3cccc4ccccc34)nc3ccccc32)cc1`, 92.4%; in that of `CC12CCC3c4ccc(O)cc4CCC3C1CCC2=O` (stereo not given), 96.4%. As to `CC(=O)OCC(=O)[C@@]1(O)CC[C@H]2[C@@H]3CCC4=CC(=O)CC[C@]4(C)[C@@]3(F)[C@@H](O)C[C@@]21C`, the growth is 121%.

Turning to `CCOC(=O)OCC(=O)[C@@]1(O)CC[C@H]2[C@@H]3CCC4=CC(=O)CC[C@]4(C)[C@H]3[C@@H](O)C[C@@]21C`, the growth was 123%.

`CC1=C(N2CCOCC2)C(N2CCOCC2)=C(C)C(=O)C1=O`: the growth is 97.1%. Regarding `CN1CCC(c2ccccc2)(c2ccccc2)C(=O)C1`, the growth is -11.8% (active). In the case of `COc1cc(C2CC(c3ccccc3)=NN2C=O)ccc1Oc1ccnc2cc(Cl)ccc12` (stereo not given) it was 16.5%. The value for `CSc1nnc(C2=CC(=O)c3ccccc3C2=O)n1-c1ccccc1` was 82.6%; that for `CN(C)CCCNc1c2ccccc2nc2ccccc12` was 83.4%; that for `C#CCOc1ccccc1C(Nc1ccccc1)c1nnnn1C1CCCCC1` (stereo not given) was 93.7%.
